In PubChem BioAssay (NCATS):
Results filed as inconclusive are left out. A call without a number means that no potency is given here. The source made the active and inactive calls. Calls follow the shape of the dose curve; as a rule, active = well fitted cell-killing curve with a large enough effect; inconclusive = small, poorly fitted or top-dose-only effect; inactive = flat fitted curve, though single readings scatter.
Potency is read from the fitted curve at half-maximal effect.

Test: qHTS of pediatric cancer cell lines to identify multiple opportunities for drug repurposing: Primary screen for DAOY cells (AID 1347090); also: nearly all actives have a fitted effect of over 55% in size
Conditions: DAOY medulloblastoma viability, CellTiter-Glo luminescence, 48 h; series mostly up to 46 µM
Description: Drug repurposing or repositioning has been offered as a strategy for drug development in oncology programs. This approach has special potential for childhood cancers and other rare or orphan diseases, where the expected return on new drug development has been a disincentive to pharmaceuticals.
In this project we exploit the poly-pharmacology of drugs to discover new indications via phenotypic screening of a panel of 19 well-characterized cell lines derived from solid tumors seen in children and adolescents. The goal is to identify approved drugs with previously unrecognized anticancer properties that has the potential to reveal new mechanisms and biological processes involved in carcinogenesis or drug resistance. We employed a titration-based paradigm (quantitative high-throughput screening or qHTS), where all compounds were tested at multiple concentrations for their effect on cell viability. Concentration-response curves (CRCs) were derived directly from the primary screen, and both potency and efficacy values were used to identify compounds with robust bioactivity profiles. We screened the NIH Chemical Genomics Center (NCGC) Pharmaceutical Collection (NPC) and Mechanism Interrogation Plate (MIPE) small molecule collections of approved and investigational compounds against these cell lines; and measured metabolically active cells after 48 hours of compound treatment as a proxy for cell viability.
Assay Submitter: Nathalia J. Martinez, National Center for Advancing Translational Sciences, National Institutes of Health, Rockville, MD, USA; email: natalia.martinez@nih.gov
[1] Shen, M et al. Quantitative high-throughput phenotypic screening of pediatric cancer cell lines identifies multiple opportunities for drug repurposing. Oncotarget 2017 Dec 19;9(4):4758-4772. PMID 29435139.
The cells were obtained from University of North Carolina (UNC), Pediatric Preclinical Testing Program (PPT), and Coriell Institute (CI).
qHTS cell viability assay:
Cells were assayed in growth media at a density of 500-1,000 cells/well. Five microliters of cells were dispensed into 1,536-well, white, solid-bottom, TC-treated plates (Greiner Bio One) using a multidrop dispenser and incubated at 37 degrees C, 5% CO2, under a humidified atmosphere for 5 hours. Twenty-three nanoliters of compounds and controls (neutral control DMSO or positive control bortezomib at final concentration of 2.3 µM) were subsequently transferred by Kalypsys pintool. For primary screens, the MIPE collection was tested at 11-point dilutions (final concentrations range from 0.78 nM to 46 µM) and the NPC collection at 8-point dilutions (final concentrations range from 0.59 nM to 46 µM). Compounds tested in follow-up screens were assayed at 11-point dilutions. Cells were incubated for 48 hours, followed by addition of 3 uL of CellTiter-Glo (Promega). After a 15 min incubation at room temperature, samples were analyzed for luminescence intensity using a ViewLux High-throughput CCD imager equipped with clear filters.
In the case of CCCCCC1Nc2cc(C(F)(F)F)c(S(N)(=O)=O)cc2S(=O)(=O)N1 (stereo not given), the Potency is reported as “inactive”. With COc1cc(C(=O)NC2CCCNC2)cc(OC)c1OC (stereo not given) the Potency was “inactive”. In the case of Nc1ccc2cc3ccc(N)cc3nc2c1, the Potency is reported as 26.6 µM (active). For Cc1ccc(C(=O)C(=O)O)cc1C, the Potency was “inactive”. In the case of COC(=O)c1c(Cl)c(Cl)c(C(=O)OC)c(Cl)c1Cl, the Potency is reported as “inactive”. For C1=CC2C3C=CC(C3)C2C1 (stereo not given), the Potency was “inactive”. For Cc1ncc([N+](=O)[O-])n1C, the Potency was “inactive”. For O=C(Oc1ccccc1)c1ccccc1O, the Potency was “inactive”. With COC(=O)c1ccc(NC(C)=O)cc1OC the Potency was “inactive”. With NS(=O)(=O)c1cc2c(cc1Cl)CN(C1CCCCC1)C2=O the Potency was “inactive”. With O=[N+]([O-])c1cncn1CCN1CCOCC1 the Potency was “inactive”. In the case of CC(C(O)c1ccccc1)N(C)CCOC(c1ccccc1)c1ccccc1 (stereo not given), the Potency is reported as “inactive”. In the case of O=C(C1CCCCC1)N1CC(=O)N2CCCc3ccccc3C2C1 (stereo not given), the Potency is reported as “inactive”. With CN=C(N)NC(=O)Nc1c(C)cccc1C the Potency was “inactive”. In the case of CC(=O)/C=C/C=C1/C2CCC(C2)C1(C)C (stereo not given), the Potency is reported as “inactive”. In the case of CCOCCn1c(C2CCN(CCc3ccc(C(C)(C)C(=O)O)cc3)CC2)nc2ccccc21, the Potency is reported as “inactive”. In the case of CCCC(=O)c1cc(O)c(O)cc1O, the Potency is reported as “inactive”. With CCCN(CCC)C(=O)C(CCC(=O)OCCCN1CCN(CCOC(=O)Cc2c(C)n(C(=O)c3ccc(Cl)cc3)c3ccc(OC)cc23)CC1)NC(=O)c1ccccc1 (stereo not given) the Potency was “inactive”. For CC(=O)O[C@@H]1CC2C3CCc4cc(OC(=O)c5ccccc5)ccc4C3CCC2(C)[C@H]1OC(C)=O (stereo not given in full), the Potency was “inactive”. With Cc1cccc(C)c1NC(=O)c1cc(S(N)(=O)=O)c(Cl)cc1O the Potency was “inactive”. With CCOC(=O)c1ccc(OCCN2C[C@H](O)[C@@H](O)[C@H](O)[C@H]2CO)cc1 the Potency was “inactive”. In the case of COc1ccc2c(c1)CCCC2=O, the Potency is reported as “inactive”. In the case of C=CC[N+]1([C@H]2C[C@H]3[C@@H]4CC[C@H]5C[C@H](OC(C)=O)[C@@H](N6CCCCC6)C[C@]5(C)[C@H]4CC[C@]3(C)[C@H]2OC(=O)CC)CCCCC1, the Potency is reported as “inactive”. For CC(=O)OCC(=O)[C@@]1(O)[C@H](OC(C)=O)C[C@H]2[C@@H]3CCC4=CC(=O)C=C[C@]4(C)[C@@]3(F)[C@@H](O)C[C@@]21C, the Potency was “inactive”. For CC1(C)O[C@@H]2C[C@H]3[C@@H]4C[C@H](F)C5=CC(=O)C=C[C@]5(C)[C@@]4(F)[C@@H](O)C[C@]3(C)[C@]2(C(=O)CO)O1, the Potency was “inactive”. For CC1(C)OC(=O)Nc2ccc(Br)cc21, the Potency was “inactive”. With CCCC(CCC)(C(=O)OCC)C(=O)OCC the Potency was “inactive”. In the case of C[C@]12CCC(=O)C=C1CC[C@@H]1[C@@H]2[C@@H](O)C[C@@]2(C)[C@H]1CC[C@]2(O)C(=O)COC(=O)CCC(=O)O, the Potency is reported as “inactive”. For O=C(CCCCCCCCC#CI)Oc1ccccc1, the Potency was “inactive”. With O=C(O)c1[nH]n(-c2ccc(S(=O)(=O)O)cc2)c(=O)c1N=Nc1ccc(S(=O)(=O)O)cc1 the Potency was “inactive”. For COc1ccccc1N1CCN(CC(O)COc2cc(OC)c(OC)c(OC)c2)CC1 (stereo not given), the Potency was “inactive”. In the case of O=C1NC(c2ccccc2)(c2ccccc2)C(=O)N1COP(=O)(O)O, the Potency is reported as “inactive”. In the case of C=C(C)C(=O)OCC(O)CO (stereo not given), the Potency is reported as “inactive”. In the case of O=C(O)[C@H](O)[C@@H](O)[C@H](O[C@@H]1O[C@H](CO)[C@H](O)[C@H](O)[C@H]1O)[C@H](O)CO, the Potency is reported as “inactive”. In the case of COc1ccc2cc(C=O)ccc2c1, the Potency is reported as “inactive”. For CCCC(=O)O[C@]1(C(=O)CC)CC[C@H]2[C@@H]3CCC4=CC(=O)CC[C@]4(C)[C@H]3[C@@H](O)C[C@@]21C, the Potency was “inactive”. For CCOC(=O)Cn1cccc1-c1nc(-c2ccc(OC)cc2)c(-c2ccc(OC)cc2)s1, the Potency was “inactive”. With O=C1[C@@H]2[C@H]3CC[C@H](C3)[C@@H]2C(=O)N1CCCCN1CCN(c2ncccn2)CC1 the Potency was “inactive”. For O=C(COCCOCCOCC(=O)Nc1c(I)cc(I)c(C(=O)O)c1I)Nc1c(I)cc(I)c(C(=O)O)c1I, the Potency was “inactive”. In the case of CCc1cc(S(=O)(=O)O)c2cc(C(C)C)cccc1-2, the Potency is reported as “inactive”.
